51 compounds from PubChem BioAssay AID1671193 (National Center for Advancing Translational Sciences (NCATS), 2021) can be followed below.

Each structure is given as a SMILES string. Among all 150,000 compounds or so, about 180 (0.12%) were called active. Not shown: some 6% with an inconclusive outcome. Calls follow the shape of the dose curve; as a rule, active = well fitted cell-killing curve with a large enough effect; inconclusive = small, poorly fitted or top-dose-only effect, or effect the other way; inactive = flat fitted curve, though single readings scatter. The entries come from a sample that favours actives as a whole. A call without a number means that no potency is given here.

The assay in a line: GF-AFC viability counterscreen for inhibitors of alpha-synuclein gene (SNCA) expression. Also: nearly all actives have a fitted effect of over 30% in size. The following applies: HEK-293-SNCA-luc viability, GF-AFC fluorescence, 24 h; series mostly up to 57.1 µM. From the text: Assay Submitter (PI): Daniel R. Scoles Ph.D.
Department of Neurology, University of Utah, Salt Lake City, Utah
Accumulation of alpha-synuclein is a main underlying pathological feature of Parkinson's disease (PD) and alpha-synucleinopathies, for which lowering expression of the alpha-synuclein gene (SNCA) is a potential therapeutic avenue. Using a cell-based luciferase reporter of SNCA expression we performed a quantitative high throughput screen (qHTS) of 155,885 compounds in dose response. The screening assay was generated using genome editing to insert the luciferase gene downstream and in frame of the SNCA gene in HEK-293 cells (1). A viability counterscreen using GF-AFC was used to eliminate cytotoxic and false positive compounds. After in silico analysis (clustering, removal of frequent hitter nuisance chemotypes), inhibitor compounds from the primary screen were selected for follow up and re-tested at 11-doses in the SNCA-luc cells (luciferase and GF-AFC confirmation), and in CMV-luc expressing cell line to flag general transcriptional repressors.
Described herein are the results of the GF-AFC viability counterscreen for SNCA inhibitors; inactivity (no decrease in fluorescence signal, not cytotoxic) is the desired output for this assay.
1. Dansithong, W., Paul, S., Scoles, D. R., Pulst, S. M., and Huynh, D. P. (2015) Generation of SNCA Cell Models Using Zinc Finger Nuclease (ZFN) Technology for Efficient High-Throughput Drug Screening. PLoS ONE 10, e0136930.
SEQUENCE No. (e.g., 1, 2, 3, etc.); […] (e.g., Cells, Incubation, Reagent, etc.); VALUE; DESCRIPTION
1; Cells; 4 uL; Dispense 1500 HEK-293-SNCA-luc cells/well into Greiner 1536-well white / solid bottom tissue culture treated plate. The plate was covered with metal lids with gas-exchange holes.
2; Incubate; 24 hours; Incubate at 37C, 5% CO2, 95% RH.
3; Compounds; 23 nL; Compounds and controls were transferred via a Kalypsys Pin Tool (Wako USA) equipped with a 1536-slotted pin array. The plate was covered with metal lids with gas-exchange holes.
4; Incubate; 24 hours; Incubate at 37C, 5% CO2, 95% RH.
5; Dispense; 1 uL; Dispense Gly-Phe-7-amino-4-trifluoromethylcoumarin (GF-AFC, prepared at 125 uM in PBS) was added. The plate was covered with metal lids with gas-exchange holes.
6; Incubate; 30 min; Incubate at 37C, 5% CO2.
7; Detector; Fluorescence; Measure fluorescence with ViewLux microplate reader (PerkinElmer) equipped with 405/10 excitation and 540/25 emission filters.
8; Dispense; 3 uL; Dispense ONE-Glo ([…]) lucifase detection reagent was added to each well. Plates were covered with metal lids with gas-exchange holes.
9; Incubate; 15 min; Incubate at room temperature.
10; Detector; Luminescence; Measure luminescence with ViewLux microplate reader (PerkinElmer) equipped with clear filters.
NOTES (numbers refer to sequence above)
1; HEK-293-SNCA-luc were cultured and suspended in phenol-red free DMEM (4.5 g/L glucose, 25 mM HEPES, cat #21063 (Thermo)).
3; Compounds were added to the assay plate in an 11-point intra plate dose response, 1:3 titration in DMSO with a final concentration range of […]. Vehicle-only plates, with DMSO being pin-transferred to every well, were inserted at the beginning of screening runs to confirm expected assay performance. Activity was normalized to wells containing medium only (-100% activity, full inhibition) and SNCA-luc cells treated with DMSO vehicle control (0% activity), contained on the same plate as test samples.
10; Signals were analyzed, and dose-response curves were fit using the Hill equation. Compounds in curve classes -1.1, -1.2, -2.1, -2.2 in the SNCA-luc assay were considered active. Compounds were eliminated from further consideration if also active (curve class -1.1, -1.2, -1.3, -1.4, -2.1, -2.2, -2.3, -2.4) in the GF-AFC cytotoxicity assay.
For `CC1=C[C@@H](CNS(C)(=O)=O)[C@H](C(C)C)C[C@H]1Cc1nnc(-c2ccncc2)o1`, the Potency entry is “inactive”.

For the compound `CN1CCC2(CC1)Cc1ccccc1CN(C(=O)c1cccc(Cl)c1)C2`, the Potency result is “inactive”.

Take `COc1ccccc1-c1cccc(CN2CCCC(C(=O)NCC3CC3)C2)c1` (stereo unspecified): the Potency entry is “inactive”.

On to `COC(=O)N1CCC(C(=O)N2CCC3(CC2)CC(=O)Nc2ccccc2O3)CC1`, for which the Potency entry is “inactive”.

For the compound `O=C(c1ccco1)N1CCC(O)(c2ccccc2)[C@H](N2CCCC2)C1` (stereo partly specified), the Potency entry was “inactive”.

With `O=C(NCc1cccc(C(F)(F)F)c1)c1nn(CCOc2ccccc2)c2c1CNCC2`, the Potency result was “inactive”.

In the case of `O=C(c1ccc(C(F)(F)F)cc1)N1CCCC(C(=O)N2CCC(c3nc4ccncc4[nH]3)C2)C1` (stereo unspecified), the Potency entry was “inactive”.

In the case of `COc1ccc2c(c1)OCC(C(=O)NCc1cc3cc(OC)ccc3[nH]1)C2` (stereo unspecified), the Potency entry is “inactive”.

`CC(NC(=O)c1ccc(OC(F)(F)F)cc1)C(=O)N1CCN(c2ccccn2)CC1` (stereo unspecified): the Potency result was “inactive”.

For the compound `CN(C)c1cccc(-c2cnc(Nc3ccc(N4CCOCC4)cc3)c3c2CCO3)c1`, the Potency entry is “inactive”.

As for `Cc1nc(N2CCCCC2)ncc1C(=O)N1CCC2(CCCNC2=O)C1` (stereo unspecified), the Potency result is “inactive”.

`FC(F)(F)c1ccc(CN2CCCC3(CC(c4ccccc4)=NO3)C2)cc1` (stereo unspecified): the Potency entry was “inactive”.

In the case of `Cc1cccc(-c2nc3ccc(C(=O)N4C(C)CCCC4C)cc3o2)n1` (stereo unspecified), the Potency result is “inactive”.

Consider `COCCN1C(=O)CS(=O)(=O)C12CCN(C(=O)c1ccc(C)s1)CC2`, for which the Potency entry is “inactive”.

Take `COc1ccccc1CN1C(=O)COC[C@@H]1[C@H](O)c1ccc(NC(=O)c2ccc(C#N)cc2)cc1`: the Potency result is “inactive”.

In the case of `CC(C)C(=O)N1CCC2(CC1)OC(=O)N(Cc1ccccc1F)C2(C)c1ccccc1` (stereo unspecified), the Potency entry was “inactive”.

On to `O=C(O)CCNC(=O)Cn1nc2c(cc1=O)CCCC2`, for which the Potency result is “inactive”.

In the case of `COc1cccc(-c2cc(C3CCN(C(=O)Nc4ccccc4C)CC3)[nH]n2)c1`, the Potency result is “inactive”.

For the compound `CN(C)Cc1cccc(-c2cc(-c3ccncc3)c3cncn3c2)c1`, the Potency result is “inactive”.

In the case of `COc1ccc(OC)c2nc(-c3cccc(C)c3)c(CN3CCCC(O)C3)cc12` (stereo unspecified), the Potency result was “inactive”.

With `Cc1cccnc1CN1CCN(C(=O)Cn2nnnc2CN2CCCC2)CC1`, the Potency result was “inactive”.

Regarding `O=C(Cc1ccc(F)cc1)N1CN=C(C2CCN(Cc3ccc(F)cc3)CC2)N1`, the Potency entry was “inactive”.

For the compound `CC1(CCCCc2ccccc2)COc2ccc(C(=O)N3CCNC(=O)C3)cc2N1` (stereo unspecified), the Potency entry is “inactive”.

Consider `CC(CCc1ccccc1)NC(=O)CN1C(=O)NC(c2ccccc2Cl)C2=C1COC2=O` (stereo unspecified), for which the Potency entry is “inactive”.

On to `Cc1ccc(S(=O)(=O)N2CCCN(C)c3ccccc32)cc1Cl`, for which the Potency result was “inactive”.

With `COc1ccc(CN2CC(Oc3ccc(F)c(F)c3)C2)cc1`, the Potency result was “inactive”.

Turning to `CCOC(=O)C1CCCN(C(=O)c2c(C)oc3c2CN(Cc2ccc(C)cc2)CC3)C1` (stereo unspecified), the Potency entry is “inactive”.

For `CSc1oc(-c2cccs2)nc1S(=O)(=O)c1ccc(Br)cc1`, the Potency result was “inactive”.

For `O=C(NCc1ccc(F)cc1)C1CCCN(c2ccnc3ccnn23)C1` (stereo unspecified), the Potency entry is “inactive”.

Consider `COc1ccc2cc(CN3CCNC(=O)C3C)c(-c3cccs3)nc2c1` (stereo unspecified), for which the Potency result was “inactive”.

On to `COc1ccc(NC(=O)c2nc3sccn3c2-c2cccnc2)cc1`, for which the Potency entry is “inactive”.

Take `O=C(CCC[C@H]1NC[C@@H]2C[C@H]1CN(Cc1ccccc1)C2)N1CCN(C2CCCCC2)CC1`: the Potency entry was “inactive”.

Regarding `COc1ccc(NC(=O)N2CCCC(Cc3noc(-c4ccccc4)n3)C2)cc1` (stereo unspecified), the Potency result was “inactive”.

On to `O=C(Nc1cc(-c2cccnc2)nn1-c1ccccc1)c1ccccc1F`, for which the Potency entry is “inactive”.

In the case of `Cn1ccnc1CNCC1(COc2ccc(C(F)(F)F)cn2)C[C@@H](O)[C@@H](O)C1` (stereo partly specified), the Potency result is “inactive”.

Regarding `O=C(NC1CCN(c2cc(-c3cccs3)[nH]n2)C1)c1ccc(Br)cc1` (stereo unspecified), the Potency result is “inactive”.

Consider `O=C(CCC1CCN(S(=O)(=O)c2ccccc2)CC1)NCCc1ccccc1`, for which the Potency entry is “inactive”.

`O=C(NCc1ccccc1)[C@@H]1Cc2nc[nH]c2CN1Cc1cccc(OC(F)(F)F)c1`: the Potency entry was “inactive”.

As to `Cc1ccc(CSc2oc(-c3cccs3)nc2S(=O)(=O)c2ccc(C)cc2)cc1`, the Potency result is “inactive”.

Regarding `CC(=O)c1c(C)nn(C(C)CC(=O)N2C[C@H]3CC=CC[C@H]3C2)c1C` (stereo partly specified), the Potency entry is “inactive”.

Regarding `CCNC(=O)N1CCCC1c1noc(CCC(=O)NC2CCCC2)n1` (stereo unspecified), the Potency result is “inactive”.

Take `COc1ccc(S(=O)(=O)N2CCC(n3cnnc3-c3ccccc3)CC2)cc1Cl`: the Potency result is “inactive”.

With `O=C(C1CCCC1)N1CCc2nc(C3CC3)nc(-c3ccc(O)cc3)c2C1`, the Potency entry is “inactive”.

As to `O=C1CCC2(C(=O)NCc3cccc(F)c3)CCC=C2N1C1CCCC1` (stereo unspecified), the Potency entry is “inactive”.

`O=C(NCc1ccnc2[nH]ccc12)c1ccccn1`: the activity change, negative = cytotoxicity was 2.85% [at 87.6 µM] (inactive).

As to `Cc1cc(N2CCC3(CC2)CC(c2ccccc2)C(=O)N3C)ncn1` (stereo unspecified), the Potency result was “inactive”.

Take `COc1ccc(CNC(=O)C2CCN(c3cc(C(F)(F)F)nc(C)n3)CC2)cc1`: the Potency result was “inactive”.

As to `O[C@@H]1C[C@@H](c2nc(-c3ccc4c(c3)OCO4)no2)N(Cc2ccc(-c3ccccn3)cc2)C1`, the Potency result was “inactive”.

For the compound `COCCOc1ccc(-c2noc([C@@H]3CCCN3C3CCC3)n2)cn1`, the Potency entry was “inactive”.

With `OC1CN(Cc2ccccc2)CCN(C2CCN(c3ccccc3F)CC2)C1` (stereo unspecified), the Potency entry was “inactive”.

`COc1ccc(CC(=O)N2CC[C@@H](CC(=O)O)[C@@H](CCN3CCNCC3)C2)cc1`: the activity change, negative = cytotoxicity was 6.71% [at 87.6 µM] (inactive).
